Chronic BCR inh: qHTS Assay to Find Inhibitors of Chronic Active B-Cell Receptor Signaling. ABC-DLBCL IkBa-CBG/CBR reporter, luminescence ratio, 4 h. Potency, µM (titrated, usually from 46.1 µM), inactives show at the top dose activity change, negative = inhibition, most hits filed as inhibitors. hit rate 0.05% among 340,000; active = well fitted inhibition curve with a large enough effect in the signal ratio, with a control signal flat, not every such curve was filed as active; inconclusive = small, poorly fitted or top-dose-only effect, or effect the other way, or a change in a side signal; the % refers to the signal ratio;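 also: potency is read from the fitted curve at half-maximal effect; plate controls were basal doxycycline-induced cells for no effect and cells given 10 µM MG132 for full effect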
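TMD8 ABC-DLBCL cells carrying doxycycline-inducible green luciferase fused to IkappaBalpha plus unfused red luciferase were exposed to compounds (up to 46 uM) for 4 hrs at 37C. Activity came from the overlap-corrected green/red luminescence ratio.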
VP16 counter: VP16 counterscreen qHTS for inhibitors of ROR gamma transcriptional activity | Drosophila S2 Gal4-VP16 UAS-luciferase, luminescence, 20 h | Potency, µM (top dose mostly 53.6 µM), for inactives: at the highest dose activity, negative = inhibition, actives largely listed as inhibitors | hit rate 3.5% among 310,000;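 also: Gal4-VP16 expression switched on by copper sulfate through the metallothionein promoter; potency is read from the fitted curve at half-maximal effect; % is scaled to controls: 0 for no effect and ±100 for the full control effect; nearly all actives have a fitted effect of over 50% in size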
Giardia kill: Small Molecules that selectively kill Giardia lamblia: qHTS. hit rate 0.15% among 340,000. activity change, % at 7.66 µM, hits read low. AID 540267, 2011. Giardia lamblia trophozoite viability; in the data active = activity change below about -80%; inconclusive = between about -30% and that limit;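 also: parasites exposed to compound for two days anaerobically before the ATP read; % is scaled to controls: 0 for no effect and ±100 for the full control effect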
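Trophozoite viability was measured as ATP-dependent luminescence, read 15-30 min after reagent addition. Before that, parasites at 100 cells/well were exposed to compounds for 48 h, anaerobically, at 37 deg C.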
SW480 rerep: A quantitative high throughput screen for small molecules that induce DNA re-replication in SW480 colon adenocarcinoma cells. hit rate 1.8% among 340,000. SW480 DNA re-replication, Hoechst DNA content imaging, 48 h. AID 624297, 2012. Potency, µM (titrated, usually from 46.1 µM), for inactives: at the highest dose re-replication activation, usual class: activators; also: potency is read from the fitted curve at half-maximal effect; % of control where 0% means no effect; nearly all actives have a fitted effect of over 55% in size
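Readout is total intensity of Hoechst-stained nuclei, excited at 405 nm and collected at 500-530 nm. Compound treatment lasted 48 hr at 37 C in 5% CO2 before staining.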
MCF10A rerep: A quantitative high throughput screen for small molecules that induce DNA re-replication in MCF 10a normal breast cells | MCF 10A DNA re-replication, Hoechst nuclear intensity, 48 h | Potency, µM (series often up to 46.1 µM), without a hit: at the top dose activity, positive = re-replication, usual class: activators | hit rate 2.9% among 350,000 | AID 624296, 2012; also: potency is read from the fitted curve at half-maximal effect; % of control where 0% means no effect; nearly all actives have a fitted effect of over 50% in size
RORgamma inh: qHTS for inhibitors of ROR gamma transcriptional activity; Potency, µM (highest dose often 53.6 µM), for inactives: top-dose activity change, negative = inhibition, most hits filed as inhibitors; hit rate 5.4% among 310,000; Nuclear receptor ROR-gamma (Mus musculus), P51450; Drosophila S2 Gal4-RORgamma UAS-luciferase reporter, 20 h; also: potency is read from the fitted curve at half-maximal effect; % is scaled to controls: 0 for no effect and ±100 for the full control effect; nearly all actives have a fitted effect of over 60% in size
Target sequence (P51450 whole entry, looked up, the tested form may be a part): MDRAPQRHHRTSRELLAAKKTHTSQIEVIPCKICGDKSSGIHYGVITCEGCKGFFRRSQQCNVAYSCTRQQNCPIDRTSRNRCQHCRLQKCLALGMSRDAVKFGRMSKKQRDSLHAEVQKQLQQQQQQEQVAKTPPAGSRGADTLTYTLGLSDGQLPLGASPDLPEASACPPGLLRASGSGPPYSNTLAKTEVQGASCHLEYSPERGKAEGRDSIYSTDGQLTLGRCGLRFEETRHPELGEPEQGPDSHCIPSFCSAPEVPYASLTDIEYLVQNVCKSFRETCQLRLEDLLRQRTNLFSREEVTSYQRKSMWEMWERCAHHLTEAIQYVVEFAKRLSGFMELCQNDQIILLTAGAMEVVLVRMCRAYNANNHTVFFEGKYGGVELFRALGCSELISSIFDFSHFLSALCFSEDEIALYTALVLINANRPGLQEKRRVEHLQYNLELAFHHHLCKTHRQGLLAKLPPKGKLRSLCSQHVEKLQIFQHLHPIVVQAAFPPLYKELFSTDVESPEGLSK
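ROR gamma transcriptional activity was tracked as Gal4-UAS luciferase output in stably transfected Drosophila Schneider cells, with compound added 1 hr before 700 uM copper sulfate induction and a 20 hr ambient-temperature incubation.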
* hit, by the source's call; ? = inconclusive; . = not tested or not shown; [ ] = another dose, or the depositor's remark. In the library only some 8.3% were active in any assay of this set; here they are far more common. Unless noted, calls follow the shape of the dose curve; as a rule, active = well fitted curve in the direction sought with a large enough effect; inconclusive = small, poorly fitted or top-dose-only effect, or another doubt; inactive = no such curve, though single readings can be large; an effect the other way counts as inactive or inconclusive.

SMILES	Chronic BCR inh	VP16 counter	Giardia kill	SW480 rerep	MCF10A rerep	RORgamma inh
Cc1ccc(-c2nc(CN(Cc3c(C)nn(C)c3C)C(C)C)c(C)o2)o1	0%	-8%	-5	0%	-7%	-22%
CC(C)(CO)C(O)C(=O)NCCC#N (centres undefined)	3%	-19%	9	-7%	0%	19%
CC(C)C(=O)N(Cc1ccc(F)cc1)Cc1nc2ccccc2c(=O)[nH]1	-9%	-24%	-9	-10%	?	11µM*
CCOCCCn1c(=S)[nH]c2cc(C(=O)N3CCN(c4ccccc4)CC3)ccc2c1=O	9%	?	-22	-7%	3%	13µM*
Clc1nc(CN2CCOCC2)nc2sc3c(c12)CCC3	0%	23%	-21	30%[1.84 µM]	9%	?
CCOC(=O)c1sc2nc(C)nc(NCc3ccc(Cl)cc3)c2c1C	1%	-9%	-18	7%	15%	?
O=C(Nc1ccc2c(c1)OCCO2)c1ccc2nccnc2c1	?	-25%	?	1%	7.3µM*	-30%
N#CCC(=O)N/N=C/c1coc2ccccc2c1=O	0%	2%	-20	1%	-3%	-30%
CN(C)/C=N/C(=S)Nc1ccc(Br)cc1F	-22%	13µM*	-4	-14%	16%	?
COCCNC(=S)Nc1ccc(S(=O)(=O)Nc2ncccn2)cc1	1%	6%	3	12%	7%	-3%
CCCc1cc(=O)[nH]c2nnc(SCC(=O)Nc3ccc(OC)cc3)n12	-1%	.	.	.	.	.
COc1ccc(C(=O)/C(C#N)=N/Nc2ccc([N+](=O)[O-])cc2)cc1	-12%	3.5µM*	?	?	?	5.6µM*
CCOC(=O)N1CCN(C(=O)c2cccc(N3C(=O)NC4CC3(C)Oc3ccc(Cl)cc34)c2)CC1 (centres undefined)	-12%	-2%	6	13µM*	16µM*	39%
CCn1nc(C)cc1C(=O)NC1CC(C)(C)Cc2c1cnn2-c1cccc(F)c1 (centres undefined)	-4%	-2%	-14	-1%	11%	?
COc1cccc(-c2c(C(=O)N/N=C/c3ccoc3)nnn2-c2nonc2N)c1	?	?	-6	-1%	-7%	13µM*
Cc1ccc(NC(=O)C(C)OC(=O)Cn2cnc3ccccc3c2=O)cc1 (centres undefined)	-4%	.	-19	-4%	0%	.
Cc1ccc2c(c1)C=CC(C#N)N2C(=O)c1ccccc1 (centres undefined)	-15%	-10%	-1	2.1µM*	?	-10%
COc1ccc(N2C(=O)C3C(C2=O)C(C(=O)c2ccc(Cl)cc2)N2CCCC32)cc1 (centres undefined)	?	?	6	8.2µM*	15µM*	?
Cc1cc(NC(=O)CSc2nnnn2C)n(-c2ccccc2)n1	17%	-2%	-10	4.1µM*	6.5µM*	-3%
CC[C@H](C)[C@H](NC(=O)[C@H](CC(=O)O)NC(=O)[C@H](CC(N)=O)NC(=O)[C@@H](NC(=O)[C@H](CCCNC(=N)N)NC(=O)[C@@H](NC(=O)[C@@H](NC(=O)[C@@H](NC(=O)[C@@H](NC(=O)[C@H](CCCCN)NC(=O)[C@@H](NC(=O)[C@H](CC(C)C)NC(=O)[C@@H](NC(=O)[C@H](CCCCN)NC(=O)[C@@H](NC(=O)[C@H](CC(=O)O)NC(=O)[C@H](CC(=O)O)NC(=O)[C@H](CCC(N)=O)NC(=O)[C@@H](NC(=O)[C@H](CCCCN)NC(=O)[C@H](CCC(N)=O)NC(=O)[C@@H](NC(=O)[C@@H]1CCCN1C(=O)[C@@H](N)C(C)C)[C@@H](C)CC)C(C)C)[C@@H](C)O)[C@@H](C)O)[C@@H](C)CC)[C@@H](C)O)[C@@H](C)CC)C(C)C)[C@@H](C)O)[C@@H](C)CC)C(=O)N[C@@H](CO)C(=O)N[C@@H](Cc1cnc[nH]1)C(=O)N[C@H](C(=O)N[C@@H](CCC(N)=O)C(=O)N[C@@H](CO)C(=O)N[C@H](C(=O)N[C@@H](CO)C(=O)N[C@@H](CO)C(=O)N[C@@H](CCCCN)C(=O)N[C@@H](CCC(N)=O)C(=O)N[C@@H](CCCCN)C(=O)O)C(C)C)[C@@H](C)O	.	-4%	.	.	.	9%
COc1ccc(-c2cc3ncc(-c4ccccc4)c(N)n3n2)cc1	?	7.9µM*	?	6%	2%	?
CCNC(=O)/C(C#N)=C/c1c(N2CC(C)OC(C)C2)nc2ccccn2c1=O (centres undefined)	3%	-2%	-3	12%	13%	-8%
CCCCN(CC)c1nc(N)c2c(N)nc(OCC)cc2c1C#N	?	1%	-2	?	23µM*	12%
NC(=S)NN=Cc1ccc(-c2ccc(S(=O)(=O)Nc3ncccn3)cc2)o1	1%	.	-7	2%	-6%	.
Cc1ccc(S(=O)(=O)NCC(=O)NCC(=O)OCC(=O)N2CC(=O)Nc3ccccc32)cc1C	4%	-19%	1	-23%	-11%	-2%
O=C(C1=C[C@@H](c2ccc3c(c2)OCO3)C[C@@H](OCc2ccc(CO)cc2)O1)N1CCOCC1	-21%	7%	-1	-11%	0%	0%
CC(C)(C)C(=O)Cn1ncc(Cl)c(Cl)c1=O	?	1%	18	?	2.1µM*	-109%
Fc1ccc(Nc2nc(N3CCOCC3)c3ccccc3n2)cc1	?	0%	41	4%	?	3%
